Measurements as given in PubChem BioAssay AID1159580 (chemical genetic matrix, 2015).
Several values for one entry are separate records, joined by “and”; a condition that tells them apart may be missing. Equal entries are not always repeated. The campaign covered roughly 5,500 compounds. About 2,000 (36%) were called active. Another 18% or so got no clear call; they are omitted. Rule as the data show it: active = normalized growth mostly below about 0.91 (no sharp cut-off); inconclusive = no clear call, values can overlap the other calls; inactive = mostly above about 0.92. Some of the results follow.

Assay: chemical genetic growth profiling, strain panel (AID 1159580);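 also: tested at 20 µM; growth read once vehicle control cultures reached saturation at 30 °C; 1 = growth at the plate median or of vehicle wells; lower values mean less growth of the strain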
Conditions: growth OD

Measured: normalized growth

COc1ccc(Cl)cc1C(=O)NCCc1ccc(S(=O)(=O)NC(=O)NC2CCCCC2)cc1
inactive: S. cerevisiae deletion strains, locus YJR075W, strain HOC1, active compounds read low 0.98 and 0.984 | S. cerevisiae deletion strains, locus YKL009W, strain mrt4, active compounds read low 1.02 | S. cerevisiae deletion strains, locus YKL068W, active compounds read low 1.04 | S. cerevisiae deletion strains, locus YKL085W, strain MDH1 (second series), active compounds read low 0.977 | S. cerevisiae deletion strains, locus YKL085W, strain MDH1, active compounds read low 0.977 | S. cerevisiae deletion strains, locus YKL160W, strain elf1, active compounds read low 1.01 | S. cerevisiae deletion strains, locus YKL190W, strain CNB1, active compounds read low 0.945 | S. cerevisiae deletion strains, locus YKR001C, strain vps1, active compounds read low 0.997 | S. cerevisiae deletion strains, locus YKR026C, strain gcn3, active compounds read low 0.989 | S. cerevisiae deletion strains, locus YKR091W, strain srl3, active compounds read low 0.993 | S. cerevisiae deletion strains, locus YLL001W, strain dnm1, active compounds read low 1.01 | S. cerevisiae deletion strains, locus YLL026W, active compounds read low 0.995 | S. cerevisiae deletion strains, locus YLL041C, strain sdh2, active compounds read low 1 | S. cerevisiae deletion strains, locus YLR027C, strain aat2, active compounds read low 1.01 | S. cerevisiae deletion strains, locus YLR039C, strain RIC1, active compounds read low 0.963 | S. cerevisiae deletion strains, locus YLR058C, strain SHM2, active compounds read low 0.972 | S. cerevisiae deletion strains, locus YLR102C, strain apc9, active compounds read low 0.989 | S. cerevisiae deletion strains, locus YLR113W, strain HOG1, active compounds read low 1.01 | S. cerevisiae deletion strains, locus YLR221C, strain rsa3, active compounds read low 1 | S. cerevisiae deletion strains, locus YLR258W, strain gsy2, active compounds read low 0.982 | S. cerevisiae deletion strains, locus YLR262C, strain YPT6 (second series), active compounds read low 0.999 | S. cerevisiae deletion strains, locus YLR262C, strain YPT6, active compounds read low 0.915 | S. cerevisiae deletion strains, locus YLR268W, strain sec22, active compounds read low 0.966 | S. cerevisiae deletion strains, locus YLR320W, strain mms22, active compounds read low 1 | S. cerevisiae deletion strains, locus YLR330W, strain CHS5, active compounds read low 0.994 | S. cerevisiae deletion strains, locus YLR342W, strain FKS1 (second series), active compounds read low 1.1 | S. cerevisiae deletion strains, locus YLR342W, strain FKS1, active compounds read low 1.01 | S. cerevisiae deletion strains, locus YLR357W, strain rsc2, active compounds read low 0.998 | S. cerevisiae deletion strains, locus YLR370C, strain arc18, active compounds read low 0.998 | S. cerevisiae deletion strains, locus YLR371W, strain rom2, active compounds read low 1.01 | S. cerevisiae deletion strains, locus YLR384C, strain iki3, active compounds read low 1 | S. cerevisiae deletion strains, locus YLR418C, strain cdc73, active compounds read low 0.944 | S. cerevisiae deletion strains, locus YML016C, strain PPZ1, active compounds read low 0.987 | S. cerevisiae deletion strains, locus YML032C, strain rad52, active compounds read low 1.02 | S. cerevisiae deletion strains, locus YML120C, strain ndi1, active compounds read low 1.02 | S. cerevisiae deletion strains, locus YML124C, strain tub3, active compounds read low 1 | S. cerevisiae deletion strains, locus YMR058W, strain fet3, active compounds read low 0.999 | S. cerevisiae deletion strains, locus YMR078C, strain ctf18, active compounds read low 0.998 | S. cerevisiae deletion strains, locus YMR125W, strain sto1, active compounds read low 0.992 | S. cerevisiae deletion strains, locus YMR129W, active compounds read low 1.01 | S. cerevisiae deletion strains, locus YMR205C, strain PFK2, active compounds read low 1 | S. cerevisiae deletion strains, locus YMR223W, strain ubp8, active compounds read low 1.05 | S. cerevisiae deletion strains, locus YMR231W, strain pep5, active compounds read low 1.01 | S. cerevisiae deletion strains, locus YMR263W, strain SAP30, active compounds read low 0.961 and 1 | S. cerevisiae deletion strains, locus YMR307W, strain GAS1, active compounds read low 1.06 and 0.976 | S. cerevisiae deletion strains, locus YNL067W, strain RPL9B, active compounds read low 0.951 | S. cerevisiae deletion strains, locus YNL071W, strain lat1, active compounds read low 1.01 | S. cerevisiae deletion strains, locus YNL128W, strain TEP1, active compounds read low 0.911 | S. cerevisiae deletion strains, locus YNL153C, strain GIM3, active compounds read low 0.943 and 1.04 | S. cerevisiae deletion strains, locus YNL175C, strain NOP13, active compounds read low 1 | S. cerevisiae deletion strains, locus YNL183C, strain NPR1, active compounds read low 0.947 | S. cerevisiae deletion strains, locus YNL197C, strain WHI3, active compounds read low 1.01 | S. cerevisiae deletion strains, locus YNL209W, strain ssb2, active compounds read low 1.01 | S. cerevisiae deletion strains, locus YNL224C, strain SQS1, active compounds read low 1.01 | S. cerevisiae deletion strains, locus YNL233W, strain BNI4, active compounds read low 0.978 | S. cerevisiae deletion strains, locus YNL248C, strain rpa49, active compounds read low 1.01 | S. cerevisiae deletion strains, locus YNL250W, strain rad50, active compounds read low 0.969 | S. cerevisiae deletion strains, locus YNL271C, strain bni1, active compounds read low 0.999 | S. cerevisiae deletion strains, locus YNL298W, strain CLA4, active compounds read low 0.987 | S. cerevisiae deletion strains, locus YNL307C, strain MCK1, active compounds read low 1.03 | S. cerevisiae deletion strains, locus YNL322C, strain KRE1 (second series), active compounds read low 0.999 | S. cerevisiae deletion strains, locus YNL322C, strain KRE1, active compounds read low 0.975 | S. cerevisiae deletion strains, locus YNR049C, strain mso1, active compounds read low 1 | S. cerevisiae deletion strains, locus YNR052C, strain pop2, active compounds read low 1 | S. cerevisiae deletion strains, locus YOL006C, strain TOP1, active compounds read low 0.875 | S. cerevisiae deletion strains, locus YOL012C, strain htz1 1.15 | S. cerevisiae deletion strains, locus YOL147C, strain pex11, active compounds read low 1 | S. cerevisiae deletion strains, locus YOR001W, strain rrp6, active compounds read low 1.01 | S. cerevisiae deletion strains, locus YOR061W, strain CKA2, active compounds read low 0.96 | S. cerevisiae deletion strains, locus YOR069W, strain VPS5, active compounds read low 1 | S. cerevisiae deletion strains, locus YOR070C, strain gyp1, active compounds read low 0.995 | S. cerevisiae deletion strains, locus YOR080W, strain dia2, active compounds read low 0.987 | S. cerevisiae deletion strains, locus YOR083W, strain WHI5 (second series), active compounds read low 1.07 | S. cerevisiae deletion strains, locus YOR083W, strain WHI5, active compounds read low 1.01 | S. cerevisiae deletion strains, locus YOR106W, strain vam3, active compounds read low 1.01 | S. cerevisiae deletion strains, locus YOR136W, strain idh2, active compounds read low 0.996 | S. cerevisiae deletion strains, locus YOR144C, strain elg1, active compounds read low 0.999 | S. cerevisiae deletion strains, locus YOR184W, strain ser1, active compounds read low 1.06 | S. cerevisiae deletion strains, locus YOR231W, strain MKK1, active compounds read low 0.994 | S. cerevisiae deletion strains, locus YOR265W, strain rbl2, active compounds read low 1 | S. cerevisiae deletion strains, locus YOR270C, strain vph1, active compounds read low 0.998 | S. cerevisiae deletion strains, locus YOR290C, strain snf2, active compounds read low 0.938 | S. cerevisiae deletion strains, locus YOR316C, strain cot1, active compounds read low 0.994 | S. cerevisiae deletion strains, locus YPL051W, strain arl3, active compounds read low 1.01 | S. cerevisiae deletion strains, locus YPL055C, strain LGE1, active compounds read low 0.877 | S. cerevisiae deletion strains, locus YPL078C, strain atp4, active compounds read low 1.01 | S. cerevisiae deletion strains, locus YPL106C, strain sse1, active compounds read low 1.02 | S. cerevisiae deletion strains, locus YPL240C, strain hsp82, active compounds read low 1 | S. cerevisiae deletion strains, locus YPL241C, strain CIN2, active compounds read low 0.972 and 1.01 | S. cerevisiae deletion strains, locus YPL256C, strain CLN2, active compounds read low 1.01 | S. cerevisiae deletion strains, locus YPR119W, strain clb2, active compounds read low 0.986 | S. cerevisiae deletion strains, locus YPR141C, strain kar3, active compounds read low 0.976 | S. cerevisiae deletion strains, locus YPR163C, strain tif3, active compounds read low 1 | S. cerevisiae deletion strains, locus YPR167C, strain met16, active compounds read low 0.993 | S. cerevisiae deletion strains, strain wtn01, active compounds read low 0.98 | S. cerevisiae strains, strain wild type, active compounds read low 0.97
